An excerpt weighted towards active compounds, which were near 21% of everything screened.
Shiga toxin inh – Shiga toxin inhibition. Vero cells, Shiga toxin protein synthesis inhibition reporter. inhibition, % at 38.7 µM. 290,000 compounds, 9.2% hits. AID 2315; in the data active = inhibition mostly above about 28%, no sharp cut-off; inactive = mostly below about 43%; note: 0% is about no effect
Pf growth 48h – P. falciparum growth inhibition at 48 hours (one generation) | Potency, µM (highest dose often 28.7 µM), for the others: at the top dose activity change, negative = inhibition, most hits filed as inhibitors | AID 504832 | P. falciparum luciferase growth in erythrocytes, 48 h | 310,000 compounds, 5.9% hits; note: potency is the fitted concentration of half-maximal effect; % is set by controls: 0 for no effect and ±100 for the full control effect
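Read-out is firefly luciferase luminescence from an integrated reporter in P. falciparum, so falling signal marks reduced parasite growth. Infected erythrocytes were at 2% hematocrit and 0.1% parasitemia (final) in Albumax-supplemented RPMI 1640.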
HCMV inh – blocks human cytomegalovirus replication; HFF cells, HCMV-luciferase reporter, 72 h; hits give low values; activity change, negative = inhibition, % at 57.5 µM; 410,000 compounds, 4.5% hits; in the data active = activity change below about -60%; inconclusive = no clear call, values can overlap the other calls; inactive = above about -39%; note: % is set by controls: 0 for no effect and ±100 for the full control effect
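Inhibition of viral replication was scored as loss of reporter luminescence in HFFs infected with HCMV-luciferase (MOI 1 PFU/cell) for 72 h; compounds tested at 2 doses, normalized to buffer and Salinomycin controls.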
HCV inhibitor – blocks hepatitis C virus | Huh7.5.1 HCVcc-Cre infection, luciferase reporter, 44 h | Potency, µM (series often up to 41.8 µM), for the others: at the top dose activity change, negative = inhibition, hits mostly inhibitors | 340,000 compounds, 3.4% hits; note: potency is the fitted concentration of half-maximal effect; % is set by controls: 0 for no effect and ±100 for the full control effect
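Antiviral activity was scored by luciferase reporter output from cells infected with HCVcc-Cre (~0.5 moi) in presence of compound, 44 h infection period, cells seeded 1,000/well 4 h prior.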
Pf growth 96h – inhibits malaria parasite growth, 96 h; P. falciparum luciferase reporter growth, 96 h; Potency, µM (highest dose often 28.7 µM), inactives show at the highest dose activity change, negative = inhibition, most hits filed as inhibitors; 320,000 compounds, 6.9% hits; note: potency is the fitted concentration of half-maximal effect; % is set by controls: 0 for no effect and ±100 for the full control effect
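Parasite growth measured via integrated firefly luciferase reporter in P. falciparum. Infected erythrocytes at 2% hematocrit, 0.05% parasitemia final were treated 96 hours at 37 C under 5% CO2, and luminescence was read.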
CHX counter – counter-screen for Shiga toxin inhibitors: cycloheximide protein synthesis inhibition | cell reporter, cycloheximide protein synthesis inhibition counterscreen | max response, % | 300,000 compounds, 12% hits | AID 2314; in the data active = max response mostly above about 13%, no sharp cut-off; inactive = mostly below about 14%; note: read at 38.3 µM for the half of the compounds with a filed dose; 0% is about no effect
* marks the source's active call; other numbers are inactive results; u = inconclusive; x = no result given; [ ] = another dose, or the depositor's remark. Unless noted, calls come from the whole dose curve; as a rule, active = well fitted inhibition curve with a large enough effect; inconclusive = small, poorly fitted or top-dose-only effect, or another doubt; inactive = no such curve, though single readings can be large or run the other way.

SMILES	Shiga toxin inh	Pf growth 48h	HCMV inh	HCV inhibitor	Pf growth 96h	CHX counter
C=CCNC(=O)c1ccccc1NS(=O)(=O)c1ccccc1	10.2	-7.2%	u	6.7%	9.28µM*	-1.5
Cc1cc(=O)[nH]c(SCC(=O)N2CCN(C(c3ccccc3)c3ccccc3)CC2)n1	15.4	13.1µM*	-12.6	u	-7.7%	-2.5
CCO[C@@H]1OC(C(=O)NC2CC2)=C[C@H](c2c[nH]c3ccccc23)[C@H]1CCCO	52.1*	-12.3%	-36.8	5.8%	u	10.9
CN(C)/C=C/C(=O)c1ccccc1	63.4*	15.0%	-0.1	15.0%	-4.1%	41.1*
O=S(=O)(NCC1CCCO1)c1ccc(Cl)c2ccccc12 (stereo unspecified)	x	x	-84.0*	x	x	x
CC(C)Cn1c(-c2cccs2)nc2ccccc21	-12.5	-11.4%	-33.6	-26.3%	x	11.2
COc1cc2c(cc1OC)C(c1cccc([N+](=O)[O-])c1)NC(=O)C2 (stereo unspecified)	-21.4	3.9%	-17.8	-3.8%	6.57µM*	7.5
O=C(N[C@@H](Cc1ccccc1)C(=O)CCl)OCc1ccccc1	x	1.5%	-90.0*	u	23.7%	x
CCNC(=S)N/N=C/c1ccco1	-15.8	x	-0.5	-0.1%	u	-2.0
Cc1sc2ncn(CC(=O)NCCCN3CC(C)CC(C)C3)c(=O)c2c1S(=O)(=O)N1CC(C)CC(C)C1 (stereo unspecified)	-5.9	-17.9%	-13.2	u	-10.8%	-1.4
CCCOc1ccc(/C=N/Nc2ccccc2[N+](=O)[O-])c(OCCC)c1	14.3	u	u	u	0.0%	27.9*
CCOC(=O)C1CCCN(C(=O)c2ccc3[nH]c4c(c3c2)CC(C)CC4)C1 (stereo unspecified)	x	9.28µM*	-36.3	-21.0%	u	x
NCCCC[C@H]1CN=C(N)N1CCCCC1CCCCC1	x	x	-82.2*	15.1%	x	x
COc1cc(C(=O)NCC(c2cccs2)N2CCOCC2)cc(Br)c1OCc1ccccc1 (stereo unspecified)	x	x	0.0	10µM*	x	x
Cc1ccc(S(=O)(=O)N(CC(=O)NCc2ccco2)C2CCCCC2)cc1	10.1	u	64.0	3.55µM*	u	4.1
C[C@H](CO)N1C[C@H](C)[C@H](CN(C)Cc2ccc(Oc3ccccc3)cc2)Oc2cc(Br)ccc2S1(=O)=O	x	x	-109.2*	x	x	x
CCOC(=O)Cn1c(=O)n(C2CCCCC2)c2nc(-c3ccc(CC)cc3)nc(C(N)=O)c21	x	x	1.6	x	x	x
O=C(N/N=C/c1cccc(OC2CSC2)c1)c1ccccc1O	85.4	u	112.1	0.7%	17.2%	26.3*
COc1cccc2[nH]c(=O)c(-c3ccccc3)cc12	120.5*	-8.1%[0.00184 µM]	0.4	-3.2%	133.4%	61.2*
Cc1ccc(NC(=O)c2cc3c(s2)CCC3)cc1S(=O)(=O)N1CCOCC1	-10.2	u	-65.0*	7.94µM*	x	1.0
CCn1c(=O)c2cc(C(=O)Nc3cc(OC)c(OC)c(OC)c3)sc2c2ccccc21	x	x	-8.5	x	x	x
CC(=O)COc1ccc2c3c(c(=O)oc2c1)CCCC3	50.3	45.2%	82.4	1.4%	x	17.0*
CC(=O)N1CCN(c2nc(C)nc3sc4c(c23)CCC(C)C4)CC1 (stereo unspecified)	-20.1	u	u	-5.1%	u	-3.4
COC(=O)c1ccc(Oc2cc(C)nc(NCc3ccccc3)n2)cc1	-7.5	u	-18.4	-27.8%	10.4µM*	-4.7
C[C@H](O)C(N)C(=O)O (stereo partly specified)	-8.7	x	x	x	x	-3.9
Nc1ccc(Sc2ccccc2)nc1	x	x	25.3	4.6%	x	x
CC(=O)Nc1ccc2nc(CN3CCN(Cc4ccc(F)cc4)C(CCO)C3)ccc2c1 (stereo unspecified)	-2.9	u	3.0	-6.2%	u	8.8
Cc1ccc(Cn2cccc(C(=O)Nc3nc4ccc(C)cc4s3)c2=O)cc1	x	x	2.2	x	x	x

Compound activity (PubChem BioAssay)
